Pf Dd2 inh: inhibitors of Plasmodium falciparum Dd2 growth; P. falciparum Dd2 growth, SYBR Green, 72 h; 4.3% of 120,000 active; Potency, µM (highest dose often 28.9 µM), usual class: inhibitors; active = well fitted inhibition curve with a large enough effect; note: nearly all actives have a fitted effect of over 65% in size
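Infected erythrocytes (Dd2, 0.3% parasitemia, 2.5% hematocrit final) are added to compound in RPMI-1640/Albumax II medium, grown 72 h at 37C in low oxygen, then lysed with saponin/Triton-X containing SYBR Green and read by fluorescence.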
Each line names hits and unclear results; the compound was inactive in the other large screens. This is one part of a sample in which hits are shown more often than they occur.

O=C1[C@@H]2C[C@@H](CN2Cc2nccs2)Oc2ccccc2N1CC1CC1	none
CC(C)C(=O)N1Cc2ccccc2CC2(CCCN(Cc3ccccc3)C2)C1 (stereo not given)	Pf Dd2 inh 3.5µM
Cc1ccc(-n2ncc(C(=O)NCc3cccs3)c2C2CCN(C(=O)OC(C)(C)C)CC2)c(C)c1	Pf Dd2 inh 11.2µM
O=C(c1cccc(F)c1)N1CCC(n2cc(-c3nc(C4CC4)no3)nn2)C1 (stereo not given)	none
CCCCN(CCCNC(=O)c1cc(Nc2ccc(OC)c(OC)c2)nc2ccccc12)Cc1ccccc1	Pf Dd2 inh 2.2µM
O=C(Nc1ccc(Cl)nc1)c1cnn2ncccc12	none
O=C(Nc1ccc2c(N3CCCC3)ncnc2c1)c1cccc(Br)c1	Pf Dd2 inh 0.89µM
Cc1ccc(-c2ccc3nnc(CNC(=O)C(C)c4ccccc4)n3n2)cc1 (stereo not given)	none
O=C(c1cncc(Cl)c1)N1CCC(c2nn(-c3ccc(F)cc3)c(=O)[nH]2)CC1	none
CCN1C(=O)c2ccccc2Sc2ccc(NC(=O)N3CCN(c4cc(C)ccc4C)CC3)cc21	none
Cc1noc(C2CC3(CCN(C(=O)c4nccn4C)CC3)CN2C)n1 (stereo not given)	none
Cc1cc(C)cc(NC(=O)c2nnn(Cc3cccc(Br)c3)c2N)c1	none
COc1ccc(C)cc1NC(=O)c1ccc2c(Cl)c3c(nc2c1)CCC3	none
CCOC(=O)N1CCc2c(sc3c2c(=O)n(CCc2ccccc2)c(=O)n3CC(=O)Nc2ccccc2C)C1	none
Cc1cccc(C)c1NC(=O)CCCN1C(=O)CCn2nc(-c3cn(C)c4ccccc34)cc21	none
Cc1oc2c(c1C(=O)NCc1ccncc1)CN(Cc1cccc(F)c1)CC2	Pf Dd2 inh 10µM
COc1ccc(NC(=O)[C@@H]2C[C@H](c3ccc(F)cc3)N(Cc3csc(C)n3)C2)cn1	none
O=C(NCCc1ccccc1)C1CCCN(C2CCN(Cc3ccccc3F)CC2)C1 (stereo not given)	none
COc1cccc(CC(=O)NC2CCN(c3cc(-c4ccccc4)[nH]n3)CC2)c1	none
Cc1ccc(C(C)C)c(OCC(=O)Nc2cc(-c3nc4ccccc4[nH]3)ccc2C)c1	Pf Dd2 inh 6.3µM
O=C(C1CCCC1)N1CC2(CCN(C3CCCCC3)C2)Cc2ccccc21 (stereo not given)	Pf Dd2 inh 10µM
CC(C)OCCCNC(=O)c1nn(C)c2c1CSc1ccccc1-2	none
CC1Oc2ccc(NS(=O)(=O)c3ccc(Cl)cc3)cc2CN(Cc2ccccc2F)C1=O (stereo not given)	none
O=C(NCC1CN(C(=O)Cc2ccc(C(F)(F)F)cc2)CC12CN(c1ccccc1)C2)c1ccccc1 (stereo not given)	none
O=C(COc1ccccc1)Nc1sc2c(c1C(=O)Nc1ccccc1)CCCCC2	none
Cc1cccc(OCC(=O)NCCn2cccc2-c2nc(-c3ccc4c(c3)OCO4)no2)c1	none
CCn1c(Cn2ccnc2C)nnc1C1CCN(C(=O)CCN)CC1	none
Cc1nc(C)c(C(=O)N2[C@@H]3CC[C@H]2CC(NC(=O)c2ccncc2)C3)s1 (stereo not given in full)	none
O=C(c1cccc(Cl)c1)N1CCC2(CC1)CCN(Cc1cccs1)c1ccccc1O2	Pf Dd2 inh 7.9µM
CC[C@H]1CN(S(=O)(=O)c2ccccc2)CC[C@H]1CC(=O)NCc1cccnc1	none
COCCOC1CCOC2(CCN(C(=O)Cc3ccccc3)CC2)C1 (stereo not given)	none
CC(C)C1CN(C(=O)CNC(=O)N(C)C)CCCN1Cc1ccc(F)cc1 (stereo not given)	none
COc1ccc(-c2noc([C@@H]3C[C@H](NCc4ccc(S(C)(=O)=O)cc4)CN3C)n2)cc1	none
O=C(NCCN1CCOCC1)C1CCCN(C2CCN(Cc3ccncc3)CC2)C1 (stereo not given)	none
NCC(=O)N1Cc2ccccc2CC12CCCN(C(=O)c1ccccc1)C2 (stereo not given)	Pf Dd2 inh 8.9µM
O=C(Nc1cccc(Cl)c1Cl)N1CCC2(CC1)SCC(=O)N2Cc1ccco1	none
CCc1noc(-c2ccn3c(CNC(=O)C4CCCCC4)nnc3c2)n1	none
O=c1cc(-c2ccccn2)oc2c(NCc3ccccc3)nccc12	none
CCN(CC)CCNC(=O)c1cn(CC)c2ccc(S(=O)(=O)N3CCc4ccccc4C3)cc2c1=O	none
COc1ccc(-c2c(C)c3ccc(O)c(CN4CCCCC4C)c3oc2=O)cc1OC (stereo not given)	Pf Dd2 inh 11µM
CCOc1ccc(NC(=O)Nc2nnc(N3CCCCC3C)s2)cc1 (stereo not given)	Pf Dd2 inh 11µM
COC(=O)c1ccc2nc(CO[C@H]3CN(Cc4cccc(C#N)c4)C[C@H]3F)[nH]c2c1	none
CCOC(=O)c1cc(-c2ccccc2)n(CCC(=O)NCCc2cccc(C)c2)c1C	none
CCNC(=O)N[C@H]1[C@H](O)[C@H](O)C[C@@H]1c1ccc(C)cc1	none
Cc1nn(-c2ccccc2)c(C)c1[C@@H]1C=C[C@@H](NC(=O)c2ccco2)C1	Pf Dd2 inh 10µM
Cc1ccc(CN2CCC(C3CCN(S(C)(=O)=O)CC3)C2)o1 (stereo not given)	none
O=C(OCc1ccccc1)N1CCCC2(C1)C(=NC1CCCC1)NC(=O)N2c1cc(F)cc(F)c1 (stereo not given)	none
O=C1Nc2cc(Cl)ccc2C(=O)N2CC[C@H](NS(=O)(=O)c3cccs3)[C@@H]12	none
Cc1ccccc1C(=O)N[C@H]1[C@H](O)[C@H](O)C[C@@H]1c1ccc(C(F)(F)F)cc1	Pf Dd2 inh 3.55µM
COC(=O)c1ccc2nc(CO[C@H]3CN(C(C)C)C[C@H]3F)[nH]c2c1	none
COc1ccccc1CC(=O)N[C@@H]1CN(C)C[C@H]1CN(C)C	none
CCOc1ccc(CC(=O)N2CCC(Cc3nc(-c4ccc(OC)cc4)no3)CC2)cc1	Pf Dd2 inh 8.9µM
O=C(O)C1c2ccccc2C(=O)N(Cc2ccccc2)C12CCCC2 (stereo not given)	none
Cc1cc(C)n(-c2nc3ccccc3nc2Nc2cc(Cl)ccc2C)n1	none
Cc1ccc(C#N)c(N2CC[C@@H](c3ccc4c(c3)OCO4)[C@H](O)C2)n1	none
NC(=O)CN1CCC(c2nc(-c3ccc4nc[nH]c4c3)no2)CC1	none
Cc1ccc(CNC(=O)CSc2nc3n[nH]c(C)c3c(=N)n2-c2cccc(C)c2)cc1	none
Cc1ccc(NC(=O)CN2C(=O)NC3(CCC(C)CC3)C2=O)cc1Cl (stereo not given)	none
O=C(c1cn[nH]c1)N1C[C@@H](COCC2CC2)[C@H](c2ccncc2)C1	none
Cn1ncc(N2CCC(C(=O)Nc3ccccc3CCc3ccccn3)C2)cc1=O (stereo not given)	none
O=C(c1ccccc1F)N1CCCC(c2nn[nH]n2)C1 (stereo not given)	none
COc1ccc(CCNC(=O)CN2C(=O)NC(c3ccccc3Cl)C3=C2COC3=O)cc1OC (stereo not given)	none
COc1ccc(-c2nc3c(c(=O)[nH]2)CCN(C(=O)NCC2CCCO2)C3)cc1 (stereo not given)	none
Cc1nnc(N2CCC(C(=O)NC(C)C)CC2)c2nn(-c3ccc(Cl)cc3)c(C)c12	none
Cc1cc(F)ccc1OC1CN(Cc2ccc(C#N)cc2)C1	none
COCCNC(=O)[C@@H]1C[C@@H](O)CN1C1CCN(C(=O)c2ccccc2F)CC1	none
O=C(O)C1CC2(CCN(C(=O)CCCn3ccnc3)CC2)CN1 (stereo not given)	none
Cc1noc2c(NCCc3ccccn3)cc(-c3ccc(Cl)cc3)nc12	none
Cc1nnc(N2CCC(C(=O)NCc3cccc(Cl)c3)CC2)c2nn(-c3ccccc3)c(C)c12	none

Screens from PubChem BioAssay.
